# In the library only some 4.6% were active in any assay of this set; here they are far more common.
# Marburg entry inh – blocks Marburg virus binding to or entry into cells. hit rate 1.8% among 300,000. Marburg virus pseudotyped entry inhibition, cell reporter. Potency, µM (highest dose often 37.8 µM), without a hit: at the highest dose activity change, negative = inhibition, most hits filed as inhibitors; calls by dose curve; tested in HEK293 cells
# VACV Venus inh – inhibitors of vaccinia virus (Venus reporter) | Vaccinia virus Venus reporter expression, fluorescence | Potency, µM (highest dose often 36.5 µM), for the others: top-dose activity change, negative = inhibition, most hits filed as inhibitors | hit rate 0.46% among 330,000 | AID 720580; calls by dose curve; tested in A549 cells; further: nearly all actives have a fitted effect of over 30% in size
# Vaccinia mCherry – vaccinia inhibition (mCherry reporter) | Vaccinia virus mCherry reporter infection, fluorescence | Potency, µM (titrated, usually from 36.5 µM), inactives show at the highest dose activity change, negative = inhibition, usual class: inhibitors | hit rate 0.63% among 310,000 | AID 720579; calls by dose curve; tested in A549 cells; further: nearly all actives have a fitted effect of over 35% in size
# LASV entry inh – inhibitors of Lassa virus binding or cell entry; AID 540256; Lassa virus pseudotype entry inhibition, cell reporter; hit rate 1.2% among 300,000; Potency, µM (highest dose often 37.9 µM), inactives show at the highest dose activity change, negative = inhibition, hits mostly inhibitors; calls by dose curve; tested in HEK293 cells; further: nearly all actives have a fitted effect of over 50% in size
# HCV inhibitor – inhibitors of hepatitis C virus infection. Huh7.5.1 HCVcc-Cre infection, luciferase reporter, 44 h. Potency, µM (highest dose often 41.8 µM), inactives show top-dose activity change, negative = inhibition, usual class: inhibitors. hit rate 3.4% among 340,000; active means well fitted inhibition curve with a large enough effect; inconclusive means small, poorly fitted or top-dose-only effect, or another doubt; inactive means no such curve, though single readings can be large or run the other way
#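 Infectious HCV cell culture screen: compound-treated cells (1,000/well, pre-plated 4 h) are infected with HCVcc-Cre at roughly 0.5 moi and grown 44 h. Infection is quantified by luciferase signal after 15 min substrate incubation at room temperature.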
# * marks the source's active call; other numbers are inactive results; i = inactive; ? = inconclusive; / = no result shown; + = active, no number; ! = repeats disagree; [ ] = another dose, or the depositor's remark. On the % scale 0 is the no-effect control and ±100 the full control effect; potency means the concentration at half of the fitted maximal effect.
SMILES,Marburg entry inh,VACV Venus inh,Vaccinia mCherry,LASV entry inh,HCV inhibitor
Oc1c(C(Nc2cccnc2)c2ccccc2F)ccc2cccnc12 (centres undefined),/,?,10µM*,/,/
CN(C)c1ccc(/C=C/c2ccnc3ccccc23)cc1C=O,/,-10%,-24%,/,/
C/C(=N\NC(=S)NCc1ccccc1)c1ccc2ccccc2c1OC(F)F,/,/,/,/,13µM*
CCOC(=O)c1c(NC(=O)C2c3ccccc3Oc3ccccc32)sc(C(C)=O)c1C,?,-12%,-24%,?,0.79µM*
Cc1c(C(=O)N2CCCCC2)oc2ccc(Br)cc12,3%,-9%,-3%,-2%,22µM*
O=C(NCc1ccccc1)c1ccc(-c2ccccc2C(F)(F)F)o1,?,-4%,i,2.3µM*,3%[8.37 µM]
Cc1cccc(N(C)C(=O)CN(C)S(=O)(=O)c2ccc3[nH]c4c(c3c2)CCCC4)c1,/,-16%,-20%,?,/
CCc1cccc(CC)c1NC(=O)CSc1nc2ccc(N3C(=O)C4C5C=CC(C5)C4C3=O)cc2s1 (centres undefined),?,?,?,?,11µM*
CCN(c1ccccc1)S(=O)(=O)c1ccc(F)cc1,9%,-9%,-9%,20%[14.3 µM],10%
CCN(CC)S(=O)(=O)c1cc(C(=O)OCC(=O)Nc2ccc(-c3nc4ccc(C)cc4s3)cc2)ccc1F,?,-5%,i,3.2µM*!,-13%
O=C(CSc1nc2ccsc2c(=O)n1Cc1ccc(C(=O)O)cc1)NCC1CCCO1 (centres undefined),0%,-9%,-11%,17%,3%
O=C(/C=C/c1ccc(Cl)c(Cl)c1)NCc1ccco1,17%,-8%,-9%,?,2%
CC1CCN(C(C)C(=O)Nc2ccccc2-c2ccccc2)CC1 (centres undefined),12µM*,-8%,-13%,-4%,-15%
Cc1cccnc1CCNC(=O)c1ccc(OC2CCN(Cc3ccccn3)CC2)cc1,?,-13%,-13%,-25%,-16%
O=C(NCCCN1CCCCC1)c1ccc2c(c1)NC(=O)c1ccccc1S2,/,/,/,/,10µM*
C=CC(=O)NC(NC(=O)C=C)c1ccccc1F,-4%[46.1 µM],?,7.9µM*,-17%,15%
Cc1ccc(-n2ncc(C(=O)N3CCN(Cc4ccccc4)CC3)c2C2CCN(C(=O)OC(C)(C)C)CC2)c(C)c1,/,-8%,-5%,?,/
O=C(/C(=C/O)N=Nc1cccc(C(F)(F)F)c1)c1ccccc1,?,-17%,-11%,?,?
CCOC(=O)C1(CCCc2ccccc2)CCN(C(=O)c2ocnc2C)CC1,-3%[46.1 µM],-7%,-12%,2.8µM*,-16%
COC(=O)C1CN(C#N)N(c2ccc(Cl)cc2)C12c1ccccc1-c1ccccc12 (centres undefined),?,?,?,11µM*,4µM*
CC(C)CC(=O)C1CCCN(C(=O)c2ccc3oc(Cc4ccccc4)nc3c2)C1 (centres undefined),-7%[46.1 µM],-8%,-14%,?,22µM*
CC(=O)c1c(C)[nH]c(C(=O)NCc2cccc(Cl)c2)c1C,-16%[46.1 µM],-10%,i,-5%,11µM*
CN(c1ccccc1)S(=O)(=O)c1cccc(C(=O)Nc2ccc3c(c2)CCC3)c1,16%,-21%,-14%,16µM*,?
COc1cc2c(c(OC)c1OC)C(c1ccccc1)(c1ccccc1)CC2NC(=O)C(F)(F)F (centres undefined),-10%[14.2 µM],/,/,/,/
CNC(=O)c1cc(-c2ccc(F)cc2)cc(-c2ccc(S(=O)(=O)N3CCCC3)cc2)c1N,/,/,/,8.9µM*,/
SMILES,Marburg entry inh,VACV Venus inh,Vaccinia mCherry,LASV entry inh,HCV inhibitor
Cc1cc(S(=O)(=O)c2ccc([N+](=O)[O-])cn2)ccc1Br,10µM*,-21%,-3%,?,?
Cn1c(COc2ccccc2)nnc1SCc1nc2ccccc2[nH]1,18%,-26%,-14%,27%,6%
CCN(CC)c1ccc(-c2nnc(SCC(=O)N(CCOC)c3c(N)n(CC(C)C)c(=O)[nH]c3=O)o2)cc1,?,?,8.9µM*,-8%[46.1 µM],-18%
O=C(N/N=C/c1sc(N2CCOCC2)nc1-c1ccccc1)c1ccccc1F,1%[46.1 µM],-15%,-27%,?,?
O=C(/C=C/c1ccco1)Oc1cc(Br)cc(/C=N/NC(=O)c2ccccc2O)c1,?,?,2.8µM*,11µM*,?
CC(Oc1ccc(F)cc1)C(=O)Nc1sc2c(c1C(=O)NCc1cccnc1)CCCC2 (centres undefined),1%,-22%,-25%,-2%,2.5µM*
O=C(NCc1ccc(F)cc1)c1ccc(S(=O)(=O)N2CCCC2)cc1,/,-7%,i,/,/
Cn1nc(C(=O)NCc2ccc(F)cc2)c2c1-c1ccccc1S(=O)(=O)C2,/,/,/,/,14µM*
COc1ccc(NS(=O)(=O)c2cc(C(=O)N3CCN(C(C)=O)CC3)ccc2Cl)cc1,-12%[46.1 µM],7%,i,-23%[46.1 µM],0%
C#CCCCO/N=C1\C[C@@H](O)[C@@H](O)[C@@H]2[C@@H]3C(=O)N(C4CCCCC4)C(=O)[C@@H]3CC[C@@H]12,43%[14.2 µM],/,/,/,/
CN(C)CCC1(C2=CCCC2)CC/C(=C/c2ccc(Cl)cc2)C1=O (centres undefined),?,11µM*,?,13µM*,?
CCc1cccc(-n2c(=O)c3cccnc3n2CC(=O)Nc2c(C)cc(C)cc2C)c1,/,-1%[7.34 µM],3%[7.34 µM],27%[46.1 µM],/
Cc1cccn2c(=O)c3cc(C(=O)NC4CCCC4)c(=N)n(Cc4ccc(F)cc4)c3nc12,/,9%[7.34 µM],-5%[7.34 µM],/,11µM*
Fc1ccc2c(c1)-c1c(cnc3cc(-c4ccc(Cl)cc4)nn13)CO2,20%[46.1 µM],-2%,8%,13%[46.1 µM],/
CN(CC(=O)O)c1ccc(/C=C/c2ccnc3ccccc23)cc1,/,-4%,-2%,/,/
CSc1nc(C(=O)N2CCOc3ccc(CN4CCN(Cc5ccccn5)CC4)cc3C2)cs1,/,1%,-11%,/,/
COc1ccc(CC(C)N2CCN(c3cccc(C(F)(F)F)c3)CC2)cc1OC (centres undefined),-20%,-24%,i,?,11µM*
Cc1ccc(NC(=O)c2ccc(NCCCN3CCC(C)CC3)c([N+](=O)[O-])c2)cc1F,?,-15%,-7%,-10%,?
CCC(C)NCCOc1ccc(C(C)(C)c2ccccc2)cc1 (centres undefined),?,-19%,-18%,?,10µM*
COc1cc([N+](=O)[O-])ccc1NC(=O)CN(C)C,7%,-2%,i,-2%,?
CCS(=O)(=O)N1CCN(c2ccc([N+](=O)[O-])c(NC(C)c3ccccc3)c2)CC1 (centres undefined),?,-5%,/,?,?
CCc1noc(C)c1C(=O)Nc1nc(-c2cccs2)cs1,13%[46.1 µM],-7%,i,-3%,-12%
CCOc1ccc(N(CC(=O)NC2CC3CCC2C3)S(=O)(=O)c2ccccc2)cc1 (centres undefined),?,-19%,-24%,10µM*,-16%
COc1cccc(C2(CC(=O)N3CCN(c4nonc4C)CC3)CC(=O)N(C3CCCC3)C2=O)c1 (centres undefined),/,-15%,-3%,/,/
O=C(NCC1CCC2(CCN(Cc3cccc(-c4ccco4)c3)CC2)O1)c1ccccc1 (centres undefined),/,0%,-15%,/,/
COc1cccc(C2C(=O)N(C3CCCCC3)CC(=O)N2Cc2ccc(Cl)cc2)c1 (centres undefined),/,-9%,-13%,-15%[46.1 µM],/
COc1ccc(-c2cc(C(=O)N3CCN(C(c4ccccc4)c4ccccc4)CC3)no2)cc1,?,/,/,?,10µM*
Cc1ccc(Cn2c(=N)c(C(=O)NCC3CCCO3)cc3c(=O)n4cccc(C)c4nc32)cc1 (centres undefined),?,-9%,0%,-10%[46.1 µM],11µM*

# High-throughput results: PubChem BioAssay, National Center for Advancing Translational Sciences (NCATS)
